Reference: PubChem BioAssay (NCATS)
Values without a mark were called inactive. Records with an inconclusive call do not appear. Activity calls are given as the source filed them. Unless noted, the call rests on the fitted dose curve; in most records, active means well fitted curve in either direction with a large enough effect (not every such curve was filed as active); inconclusive means small, poorly fitted or top-dose-only effect, or another doubt; inactive means flat fitted curve, though single readings scatter.

Experiments:
[1] = target: Lysosomal acid glucosylceramidase (Homo sapiens) (UniProt P04062); assay: Glucocerebrosidase-p2 (AID 348; in the data active means potency below about 10 µM; further: potency means the concentration at half of the fitted maximal effect); conditions: purified GBA, blue fluorogenic substrate, 40 min
How it was run: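 Normal human glucocerebrosidase (0.2 nM) with blue fluorogenic substrate (80 uM final) in citrate/phosphate pH 5.9 with 10mM sodium taurocholate, 0.01% tween-20; 40 min RT, NaOH/glycine stop; fluorescence Ex 365/Em 440; AC50 from a titration from 0.6 nM upwards.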

[2] = AP1 Signaling Pathway (AID 357); conditions: ME-180 AP-1-bla reporter, EGF-induced, beta-lactamase ratio, 5 h; at 7.69 µM (top of the series) unless noted;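 further: ME-180 reporter cells stimulated with EGF at its EC50 level; on the % scale 0 is the no-effect control and ±100 the full control effect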
How it was run: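 A ratiometric CCF4 readout (405 nm excitation; 460 and 530 nm emission) quantified AP-1-driven beta-lactamase in ME-180 cells after 5 h with compound and EC50 EGF; AC50 values were derived for activators and inhibitors.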

[3] = NFAT Signaling Pathway (AID 444); conditions: Jurkat NFAT-bla M1, carbachol, beta-lactamase ratio, 5 h; at 7.69 µM (top of the series) unless noted;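 further: carbachol stimulus at about its EC50 of 1 µM final; on the % scale 0 is the no-effect control and ±100 the full control effect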
How it was run: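 Jurkat cells with NFAT-driven β-lactamase reporter and co-expressed M1 receptor, stimulated with carbachol (final 1 uM, ~EC50), compound titration, 5 h at 37 °C. CCF4 loaded 1 h at RT; 460/530 nm ratio gave %activity and AC50.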

[4] = Stat Signaling Pathway (AID 446); conditions: ME-180 SIE beta-lactamase reporter, IL-6 stimulated, 5 h; at 7.69 µM (top of the series) unless noted;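 further: ME-180 cervical cancer cells given 40 pM IL-6 alongside compound; SIE-controlled beta-lactamase reporter measured as 460/530 nm FRET emission ratio; on the % scale 0 is the no-effect control and ±100 the full control effect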
How it was run: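 Emission at 460 and 530 nm (excitation 405 nm) reports SIE-controlled beta-lactamase in ME-180 cells. Cells received compound with 40 pM IL-6 for 5 hrs at 37 C; data scaled between 300 pM IL-6 and 125 nM JAK-inhibitor controls.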

[5] = target: Glucocorticoid receptor (Homo sapiens) (UniProt P04150); assay: GR-GFP Redistribution (AID 450;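 active means compounds whose dose series gives a full or clear partial fitted curve of increased nuclear translocation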; further: potency means the concentration at half of the fitted maximal effect); conditions: U2OS GR-GFP nuclear translocation, laser cytometry, 2 h
[6] = target: Glucocorticoid receptor (Homo sapiens) (UniProt P04150); assay: GR-EFC Redistribution (AID 451; calls by dose curve; further: potency means the concentration at half of the fitted maximal effect); conditions: CHO-K1 GR-EFC translocation, beta-gal luminescence, 2 h
How it was run: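 CHO-K1 cells expressing nuclear EA and GR-ED fragments of b-gal; compounds titrated up to 46 uM final, 2 h at 37 C. GR nuclear translocation read as complemented b-gal luminescence after 1 h RT detection.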

[7] = target: Mitogen-activated protein kinase 10 (Mus musculus) (UniProt Q61831); assay: JNK3 AlphaScreen Assay (AID 530); conditions: JNK3 lysate, c-Jun phosphorylation; series mostly up to 11.4 µM;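 further: kinase came from lysate of stimulated human HepG2 cells; signal reports phosphorylation of biotinylated GST-cJun 1-79 at Ser73 with 10 µM ATP; on the % scale 0 is the no-effect control and ±100 the full control effect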
How it was run: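 Activity was read by AlphaScreen after JNK3-containing HepG2 lysate (cytokine pre-activated) phosphorylated biotinylated GST-cJun with 10 uM ATP at room temperature. Phospho-Ser73 cJun antibody with Protein-A acceptor beads provided detection.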

[8] = target: 3',5'-cyclic-AMP phosphodiesterase 4B (Homo sapiens) (UniProt Q07343); assay: qHTS Assay for Inhibitors of PDE-IV (AID 607; active means well fitted activation curve with a large enough effect in the main read-out, with a control signal flat, not every such curve was filed as active; further: % of control where 0% means no effect); conditions: HEK293 ACTOne CNG channel cells, membrane potential fluorescence; series mostly up to 22.9 µM
How it was run: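 The readout is membrane depolarisation from a cAMP-sensing CNG channel, detected with a potential dye at ex 535/em 590. Cells were HEK293-derived (endogenous PDE-IV) at 1000 cells/well, titrated up to 22.9 uM final.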

[9] = target: Cytochrome P450 3A4 (Homo sapiens) (UniProt P08684); assay: qHTS Assay for Activators of Cytochrome P450 3A4 (AID 885; active means well fitted curve in the direction sought with a large enough effect; an effect the other way counts as inactive or inconclusive; further: nearly all actives have a fitted effect of over 65% in size; further: potency means the concentration at half of the fitted maximal effect); conditions: recombinant CYP3A4, Luciferin-PPXE luminescence, 60 min; series mostly up to 11.4 µM
How it was run: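 Activators are scored by enhanced luminescence from CYP3A4 conversion of luciferin-PPXE (25uM, equal to KM) to luciferin, after 60 min at RT with an NADPH-regenerating system.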

[10] = target: Cytochrome P450 2D6 (Homo sapiens) (UniProt P10635); assay: qHTS Assay for Inhibitors and Substrates of Cytochrome P450 2D6 (AID 891; active means well fitted curve in the direction sought with a large enough effect; an effect the other way counts as inactive or inconclusive; further: potency means the concentration at half of the fitted maximal effect; nearly all actives have a fitted effect of over 60% in size); conditions: recombinant CYP2D6, luciferin-ME EGE luminescence; series mostly up to 11.4 µM
How it was run: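 Luminescent read-out of luciferin formed by 5 nM human CYP2D6 demethylating 30 uM Luciferin-ME EGE (Km level) over 60 min at room temperature after NADPH regeneration addition. Data normalized to full inhibition by 1.43 uM quinidine.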

[11] = target: Cytochrome P450 2C19 (Homo sapiens) (UniProt P33261); assay: qHTS Assay for Inhibitors and Substrates of Cytochrome P450 2C19 (AID 899; active means well fitted curve in the direction sought with a large enough effect; an effect the other way counts as inactive or inconclusive; further: nearly all actives have a fitted effect of over 60% in size; further: potency means the concentration at half of the fitted maximal effect); conditions: recombinant CYP2C19, luciferin-H EGE luminescence; series mostly up to 11.4 µM
How it was run: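 Signal comes from luciferase acting on luciferin released by CYP2C19-mediated hydroxylation of Luciferin-H EGE, 10uM (KM). Assay mix: 5nM enzyme, 50mM KPO4; 60 min at 37C with NADPH regeneration. Data normalized against 57uM ketoconazole.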

[12] = target: Cytochrome P450 2C9 (Homo sapiens) (UniProt P11712); assay: qHTS Assay for Inhibitors and Substrates of Cytochrome P450 2C9 (AID 883; active means well fitted curve in the direction sought with a large enough effect; an effect the other way counts as inactive or inconclusive; further: nearly all actives have a fitted effect of over 60% in size; further: potency means the concentration at half of the fitted maximal effect); conditions: recombinant CYP2C9, luciferin-H luminescence, 60 min; series mostly up to 11.4 µM
How it was run: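 Signal: luciferase luminescence reporting luciferin produced by CYP2C9. Conditions: 10nM enzyme, Luciferin-H 100uM at KM, 25mM KPO4, 37C, 60 min NADPH-driven reaction. Reference: 57uM sulphaphenazole as 100% inhibition.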

[13] = target: Cytochrome P450 3A4 (Homo sapiens) (UniProt P08684); assay: qHTS Assay for Inhibitors and Substrates of Cytochrome P450 3A4 (AID 884; active means well fitted curve in the direction sought with a large enough effect; an effect the other way counts as inactive or inconclusive; further: on the % scale 0 is the no-effect control and ±100 the full control effect; nearly all actives have a fitted effect of over 50% in size); conditions: recombinant CYP3A4, Luciferin-PPXE luminescence; series mostly up to 57.1 µM
How it was run: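 Luminescent readout of luciferin produced by CYP3A4 (20 nM) dealkylation of Luciferin-PPXE, 25 uM (its KM). NADPH-driven reaction ran 60 min at RT after 10 min compound preincubation; data scaled to 57 uM ketoconazole as 100% inhibition.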

[14] = qHTS Assay for Identification of Small Molecule Agonists for Hypoxia Response Element Signaling Pathway (AID 914; active means well fitted activation curve with a large enough effect in the signal ratio, with a control signal flat, not every such curve was filed as active; the % refers to the signal ratio; further: % of control where 0% means no effect); conditions: ME-180 (cervical carcinoma) HRE-bla reporter, beta-lactamase ratio, CoCl2, 17 h; activation: hits give high values
How it was run: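 HRE-bla ME-180 assay for agonist-like enhancement of an EC50 CoCl2 stimulus: 17 h at 37 degrees Celsius, CCF4 for 2.5 h, ratiometric 460/530 nm signal converted to %Activity and fitted to AC50.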

Cytochrome P450 3A4 (Homo sapiens), sequence (P08684 whole entry, looked up): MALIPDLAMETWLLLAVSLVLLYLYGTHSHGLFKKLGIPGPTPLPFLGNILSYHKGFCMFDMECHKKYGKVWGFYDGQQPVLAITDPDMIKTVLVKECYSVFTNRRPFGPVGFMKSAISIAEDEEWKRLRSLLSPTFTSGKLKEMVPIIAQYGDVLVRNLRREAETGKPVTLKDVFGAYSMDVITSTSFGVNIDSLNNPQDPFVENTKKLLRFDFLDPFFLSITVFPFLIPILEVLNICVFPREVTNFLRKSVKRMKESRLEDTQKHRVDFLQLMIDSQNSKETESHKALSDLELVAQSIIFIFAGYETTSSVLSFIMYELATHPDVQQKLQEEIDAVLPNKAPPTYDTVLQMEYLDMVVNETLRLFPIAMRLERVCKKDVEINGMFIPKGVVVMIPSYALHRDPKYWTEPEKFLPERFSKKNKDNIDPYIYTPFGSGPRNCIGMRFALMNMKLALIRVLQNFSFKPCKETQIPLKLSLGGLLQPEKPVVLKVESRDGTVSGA
3',5'-cyclic-AMP phosphodiesterase 4B (Homo sapiens), sequence (Q07343 whole entry, looked up): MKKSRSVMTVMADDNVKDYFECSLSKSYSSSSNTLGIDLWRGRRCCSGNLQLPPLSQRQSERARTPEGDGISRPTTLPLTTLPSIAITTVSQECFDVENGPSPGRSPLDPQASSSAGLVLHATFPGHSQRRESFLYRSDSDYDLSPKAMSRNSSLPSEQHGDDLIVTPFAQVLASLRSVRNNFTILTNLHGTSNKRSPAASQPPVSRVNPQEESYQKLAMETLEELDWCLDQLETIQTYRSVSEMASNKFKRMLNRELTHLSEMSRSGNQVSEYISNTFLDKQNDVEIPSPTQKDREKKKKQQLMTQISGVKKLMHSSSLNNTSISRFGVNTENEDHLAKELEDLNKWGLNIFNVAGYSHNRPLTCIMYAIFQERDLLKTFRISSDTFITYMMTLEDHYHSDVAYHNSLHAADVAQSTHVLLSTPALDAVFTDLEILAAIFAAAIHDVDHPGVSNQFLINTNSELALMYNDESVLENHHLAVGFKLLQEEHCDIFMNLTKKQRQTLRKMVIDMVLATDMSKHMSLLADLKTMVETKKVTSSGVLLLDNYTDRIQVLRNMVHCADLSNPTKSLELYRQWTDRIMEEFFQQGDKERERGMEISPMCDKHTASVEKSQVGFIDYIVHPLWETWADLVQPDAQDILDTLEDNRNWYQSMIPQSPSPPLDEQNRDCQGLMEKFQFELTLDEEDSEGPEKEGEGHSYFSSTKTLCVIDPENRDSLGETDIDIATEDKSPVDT
Cytochrome P450 2C19 (Homo sapiens), sequence (P33261 whole entry, looked up): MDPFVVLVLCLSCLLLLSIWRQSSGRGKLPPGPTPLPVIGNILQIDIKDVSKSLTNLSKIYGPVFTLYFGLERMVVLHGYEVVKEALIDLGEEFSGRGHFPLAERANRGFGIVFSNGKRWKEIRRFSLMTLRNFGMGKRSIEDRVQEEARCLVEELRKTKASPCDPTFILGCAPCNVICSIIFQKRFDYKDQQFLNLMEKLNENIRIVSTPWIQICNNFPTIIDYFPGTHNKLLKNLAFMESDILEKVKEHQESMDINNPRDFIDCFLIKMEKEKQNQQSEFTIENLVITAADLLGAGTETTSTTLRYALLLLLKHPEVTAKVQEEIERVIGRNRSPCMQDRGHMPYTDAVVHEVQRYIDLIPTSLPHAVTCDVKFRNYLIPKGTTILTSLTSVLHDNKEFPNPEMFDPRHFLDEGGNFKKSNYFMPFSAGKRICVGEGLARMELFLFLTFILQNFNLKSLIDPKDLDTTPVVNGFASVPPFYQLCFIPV
Lysosomal acid glucosylceramidase (Homo sapiens), sequence (P04062 whole entry, looked up): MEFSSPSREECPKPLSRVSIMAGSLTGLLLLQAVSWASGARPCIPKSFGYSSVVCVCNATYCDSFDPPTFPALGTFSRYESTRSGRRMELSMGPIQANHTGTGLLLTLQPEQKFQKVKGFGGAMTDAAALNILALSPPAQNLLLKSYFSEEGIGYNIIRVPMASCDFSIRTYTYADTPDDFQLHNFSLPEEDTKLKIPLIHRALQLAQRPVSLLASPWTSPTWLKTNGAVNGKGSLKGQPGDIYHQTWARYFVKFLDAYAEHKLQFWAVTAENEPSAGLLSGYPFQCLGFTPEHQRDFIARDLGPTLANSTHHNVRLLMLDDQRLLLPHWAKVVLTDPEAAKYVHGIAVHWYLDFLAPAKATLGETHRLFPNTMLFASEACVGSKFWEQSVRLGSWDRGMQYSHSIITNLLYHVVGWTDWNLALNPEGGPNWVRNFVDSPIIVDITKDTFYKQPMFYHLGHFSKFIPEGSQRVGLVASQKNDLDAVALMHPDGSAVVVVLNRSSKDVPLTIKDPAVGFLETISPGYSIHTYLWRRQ
Cytochrome P450 2C9 (Homo sapiens), sequence (P11712 whole entry, looked up): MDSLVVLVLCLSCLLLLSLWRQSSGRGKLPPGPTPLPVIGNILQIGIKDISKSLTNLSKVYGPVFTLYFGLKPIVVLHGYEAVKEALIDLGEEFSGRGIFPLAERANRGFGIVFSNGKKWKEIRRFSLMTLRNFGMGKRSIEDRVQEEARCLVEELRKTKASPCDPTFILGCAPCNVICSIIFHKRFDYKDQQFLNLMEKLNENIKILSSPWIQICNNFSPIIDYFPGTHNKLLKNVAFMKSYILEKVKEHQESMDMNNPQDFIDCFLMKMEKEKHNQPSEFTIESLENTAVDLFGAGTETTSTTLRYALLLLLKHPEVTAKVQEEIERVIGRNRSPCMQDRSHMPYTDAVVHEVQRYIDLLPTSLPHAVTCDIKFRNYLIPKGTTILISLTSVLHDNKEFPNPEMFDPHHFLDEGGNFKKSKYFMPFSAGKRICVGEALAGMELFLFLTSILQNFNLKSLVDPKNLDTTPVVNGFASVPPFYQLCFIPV
Glucocorticoid receptor (Homo sapiens), sequence (P04150 whole entry, looked up, the tested form may be a part): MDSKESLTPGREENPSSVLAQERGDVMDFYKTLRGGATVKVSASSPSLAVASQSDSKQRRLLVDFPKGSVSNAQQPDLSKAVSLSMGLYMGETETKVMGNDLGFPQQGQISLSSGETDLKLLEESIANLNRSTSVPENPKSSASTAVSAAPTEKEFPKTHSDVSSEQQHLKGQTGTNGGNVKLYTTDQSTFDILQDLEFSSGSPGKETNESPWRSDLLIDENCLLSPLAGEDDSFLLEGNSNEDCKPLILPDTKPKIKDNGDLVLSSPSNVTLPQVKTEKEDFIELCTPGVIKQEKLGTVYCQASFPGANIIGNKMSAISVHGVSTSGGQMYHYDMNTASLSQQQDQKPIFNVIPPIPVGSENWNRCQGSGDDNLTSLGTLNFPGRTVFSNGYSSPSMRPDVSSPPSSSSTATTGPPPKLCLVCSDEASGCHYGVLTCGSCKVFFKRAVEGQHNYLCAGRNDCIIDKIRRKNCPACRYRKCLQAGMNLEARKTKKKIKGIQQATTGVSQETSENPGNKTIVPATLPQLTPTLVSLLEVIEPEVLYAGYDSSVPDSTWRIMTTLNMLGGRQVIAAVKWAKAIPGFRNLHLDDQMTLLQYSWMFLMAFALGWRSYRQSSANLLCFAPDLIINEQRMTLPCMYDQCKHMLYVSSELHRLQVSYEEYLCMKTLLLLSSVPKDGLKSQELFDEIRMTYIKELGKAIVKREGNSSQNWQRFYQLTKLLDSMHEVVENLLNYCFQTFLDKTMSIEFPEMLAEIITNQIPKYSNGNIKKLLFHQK
Cytochrome P450 2D6 (Homo sapiens), sequence (P10635 whole entry, looked up): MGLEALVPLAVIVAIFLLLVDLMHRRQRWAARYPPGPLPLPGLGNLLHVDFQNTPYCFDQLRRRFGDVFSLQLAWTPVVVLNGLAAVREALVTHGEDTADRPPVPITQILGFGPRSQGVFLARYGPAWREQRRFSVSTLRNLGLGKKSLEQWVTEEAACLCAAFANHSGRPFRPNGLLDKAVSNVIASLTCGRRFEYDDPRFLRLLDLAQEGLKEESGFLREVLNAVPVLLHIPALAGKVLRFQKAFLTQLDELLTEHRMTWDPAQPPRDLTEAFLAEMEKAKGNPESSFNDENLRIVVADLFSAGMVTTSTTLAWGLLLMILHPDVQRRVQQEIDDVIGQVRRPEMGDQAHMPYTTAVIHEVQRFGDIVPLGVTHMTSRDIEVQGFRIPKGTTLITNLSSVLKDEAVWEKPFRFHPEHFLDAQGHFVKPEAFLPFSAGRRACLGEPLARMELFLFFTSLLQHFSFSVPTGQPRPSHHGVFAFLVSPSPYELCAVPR

Compound	Potency [1]	activity change, negative = inhibition [2] [%]	activity change, negative = inhibition [3] [%]	activity, negative = inhibition [4] [%]	Potency [5]	Potency [6] [µM]	Potency [7]	Potency [8]	Potency [9]	Potency [10]	Potency [11]	Potency [12]	activity change, negative = inhibition [13]	activation [14] [%]
O=c1c2ccccc2c2ccccc2c(=O)n1-c1cc2c3ccccc3ccc2c2ccccc12	> 11.4 µM	13.5	2.31	-7.32	> 46 µM	> 9.22	inactive	inactive						
Nc1c(S(=O)(=O)O)cc(S(=O)(=O)O)c2ccc(N=Nc3ccccc3)c(O)c12	> 11.4 µM	1.28	-3.14	-2.56	2.59 µM (active)	> 9.22	inactive	inactive						
CC(C)[C@@H]1O[C@H](/C=C\c2ccccc2)OCC1(C)C	> 11.4 µM	-2.98	26.7	8.84	> 46 µM	> 9.22	inactive	inactive	inactive					
S[C@@H]1CCCN(Cc2ccccc2)C1	> 11.4 µM	1.2	-16.1	2.98	> 46 µM	> 9.22	inactive	inactive	inactive	0.794 µM (active)	3.16 µM (active)			
NNC(=O)CCSc1ccccc1	> 11.4 µM	7.31	10.9	-4.96	> 46 µM	> 9.22	inactive	inactive	inactive		3.98 µM (active)			
Cc1cc(N2CCOCC2)nc2ccc(Cc3ccc4nc(N5CCOCC5)cc(C)c4c3)cc12	6.83 µM (active)	-21.7	-6.47	-14.5	> 46 µM	> 9.22	inactive	inactive	3.16 µM (active)			3.98 µM (active)	91.2% [at 11.4 µM]	
CN(C)CCCN=C(N)N	> 11.4 µM	11.7	4.78	2.14	> 46 µM	> 9.22	inactive	inactive						
CSc1ccc(NC(=O)[C@H]2CCCC[C@@H]2C(=O)O)cc1	> 11.4 µM	2.18	4.17	3.36	> 46 µM	> 9.22	inactive	inactive						
CC(C)(C)c1ccc(-c2nnc(SCc3ccc(Cl)cc3)n2-c2cccc(C(F)(F)F)c2)cc1	> 11.4 µM	5.08	-23.1	3.24	> 46 µM	> 9.22	inactive	inactive	inactive					
Cc1[nH]c(C)c(CN(C)C)c1CN(C)C	> 11.4 µM	-2.51	-26.2	12.9	> 46 µM	> 9.22	inactive	inactive						
Cn1c(=O)c(CCc2ccccc2)nc2cnc(N3CCNCC3)nc21	> 11.4 µM	-6.16	8.46	11.7	> 9.22 µM	> 46	inactive	inactive	inactive					
Cc1ccc(CSC(N)=Nc2ccccc2)cc1C	> 11.4 µM	6.56	-3.46	-10.5	> 46 µM	> 9.22	inactive	inactive	inactive		2 µM (active)			
CN(/N=C\c1ccccc1O)c1ccc2ccccc2n1	> 11.4 µM	-2.44	-9.81	1.98	> 46 µM	> 9.22	inactive	inactive						
O=S1(=O)CCN(c2ccccc2CC(c2c[nH]c3ccccc23)c2c[nH]c3ccccc23)CC1	> 11.4 µM	-12.9	-27.4	-20.7	> 46 µM	> 9.22	inactive	inactive	inactive		3.16 µM (active)	3.16 µM (active)		
COc1ccc(-c2nc3cnc(Oc4ccccc4)nc3n(C3CC3)c2=O)cc1	> 11.4 µM	-23.1	15.1	4.9	> 9.22 µM	> 46	inactive	inactive	inactive					
O=C(O)CN(CC(=O)O)c1ccccc1	> 11.4 µM	7.7	8.14	13.6	> 46 µM	> 9.22	inactive	inactive						
O=C(O)c1ccccc1-c1ccccc1C(=O)Nc1ccc2c(c1)[nH]c(=O)c1ccccc12	> 11.4 µM	-4.06	1.08	-25.4	> 46 µM	> 9.22	inactive	inactive	inactive					
O=c1[nH]c(SCc2ccccc2[N+](=O)[O-])nc2nc[nH]c12	> 11.4 µM	9.58	13.2	10.1	> 46 µM	> 9.22	inactive	inactive	inactive				-21.6% [at 11.4 µM]	
Cc1[nH]c(N)nc(=S)c1CCCNc1ccccc1	> 11.4 µM	-2.18	3.26	3.47	> 46 µM	> 9.22	inactive	inactive	inactive		2 µM (active)			
CC1(C)[C@@H](CC(=O)O)CCC[C@@H]1CC(=O)O	> 11.4 µM	2.47	5.58	1.3	> 46 µM	> 9.22	inactive	inactive						
C[C@H](C(=O)c1ccncc1)c1ccccn1	> 11.4 µM	0.391	-8.81	8.11	> 46 µM	> 9.22	inactive	inactive	inactive					
O=C1c2cccc([N+](=O)[O-])c2C(=O)N1c1ncn[nH]1	> 11.4 µM	-5.78	7.45	4.03	> 46 µM	> 9.22	inactive	inactive	inactive		inactive	inactive		
C[C@H](CC(=O)O)C(C(=O)O)C(=O)O	> 11.4 µM	-3.69	-5.24	-3.1	> 46 µM	> 9.22	inactive	inactive						
Cc1cc(Cl)ccc1Nc1sc(C(=O)c2cc3cc(Cl)ccc3o2)c(N)c1C#N	> 11.4 µM	-2.93	14.9	-13.7	> 46 µM	> 9.22	inactive	inactive				1.26 µM (active)		
COC(=O)c1cc(=O)[nH]c(=O)[nH]1	> 11.4 µM	9.08	1.11	-3.43	> 46 µM	> 9.22	inactive	inactive						
C=CCNS(=O)(=O)c1ncnc2nc[nH]c12	> 11.4 µM	-7.02	-12.1	14.4	> 46 µM	> 9.22	inactive	inactive						
CC1(C)N=C(N)N=C(N)N1c1cccc(OCc2cccc(N)c2)c1	> 11.4 µM	11.8	-27.5	-3.01	> 46 µM	> 9.22	inactive	inactive		2.51 µM (active)				
CSc1nc(C)cc(Nc2ccc(O)c(CN3CCCCC3)c2)n1	> 11.4 µM	-6.95	-16.1	2.99	> 46 µM	> 9.22	inactive	inactive						4.77
CC(=O)[C@H](C(=N)C#N)C(=O)Nc1ccccc1	> 11.4 µM	-0.768	-3.12	13.1	> 46 µM	> 9.22	inactive	inactive			inactive			
